The full list was thinned out, with hits kept by preference.
VACV E9 pol inh = vaccinia E9 polymerase processive synthesis inhibitors, primary screen, biochemical, absorbance; normalized absorbance, % (test concentration not listed); in vitro processive DNA synthesis, absorbance read-out; hits give low values; Vaccinia virus DNA polymerase (E9) processive complex; 46,000 compounds, 0.94% hits; in the data active = normalized absorbance mostly below about 85%, no sharp cut-off; inactive = mostly above about 86%
Hits are given with their value; ! = not confirmed by another sample.

`Cc1cc(C)cc(CC(C(=O)O)C(C)C(=O)NCc2ccccc2)c1` (configuration not stated) gave VACV E9 pol inh inactive.
CCCn1c(-c2ccc(S(=O)(=O)N3CCOCC3)cc2)csc1=Nc1ccccc1 was read as VACV E9 pol inh inactive.
`CCCc1c(C(=O)Nc2ccccc2N2CCCCC2)cnn1-c1ccccc1` gave VACV E9 pol inh inactive.
O=C(Cc1ccccc1)Nc1nonc1NC(=O)c1ccccc1 was read as VACV E9 pol inh inactive.
Cc1nnsc1C(=O)N1CCN(C2c3ccccc3-c3ccccc32)CC1 was read as VACV E9 pol inh inactive.
CC(=O)OCC1=C(C(=O)O)N2C(=O)[C@@H](NC(=O)CCCC(N)C(=O)O)C2SC1 (some centres not stated) was read as VACV E9 pol inh inactive.
Screening COc1ccccc1NC1=NCC(C)S1 (configuration not stated) returned VACV E9 pol inh inactive.
For CC(=O)Nc1ccc(S(=O)(=O)CCC(=O)O)cc1 the results were VACV E9 pol inh inactive.
Screening CC(=O)Nc1nc(-c2ccccc2)[n+](-c2ccccc2)s1 returned VACV E9 pol inh inactive.
`O=C(O)c1cc(-c2ccco2)nc2ccc(Br)cc12` gave VACV E9 pol inh inactive.
`Cc1cccc(CCNC(=O)c2cc3c(=O)n(C)c4ccccc4c3s2)c1` gave VACV E9 pol inh inactive.
Screening CC1CCCN(CCCNC(=O)c2coc3nc4ccccc4nc23)C1 (configuration not stated) returned VACV E9 pol inh 60.
For c1ccc(CCn2c3ccccc3c3nc4ccccc4nc32)cc1 the results were VACV E9 pol inh inactive.
Screening COc1ccc2cc(Br)ccc2c1CCl returned VACV E9 pol inh inactive.
`NC(=O)c1ccc(-c2nnc(-c3ccccc3)o2)cc1` gave VACV E9 pol inh inactive.
`CCOC(=O)c1cnc2ccc(C(=O)OC)cc2c1NCCN(C)C` gave VACV E9 pol inh 52.
COc1ccc(-c2ccc(OC)cc2C(=O)NN)cc1 was read as VACV E9 pol inh inactive.
`CC(=O)n1c2ccc(C)cc2c2nc3ccccc3nc21` gave VACV E9 pol inh inactive.
For CN1CCN(CCN2C(=O)c3ccccc3Sc3cc(Cl)ccc3S2(=O)=O)CC1 the results were VACV E9 pol inh inactive.
Cc1ccc(S(=O)(=O)CC2CSc3nnc(C)c(=O)n32)cc1 (configuration not stated) was read as VACV E9 pol inh inactive.
For Cc1ccc(C(C)C)cc1Oc1cc(Cl)nc(N)n1 the results were VACV E9 pol inh inactive.
Screening CCCn1nnnc1NCc1ccc(C(C)C)cc1 returned VACV E9 pol inh inactive.
For c1ccc(-c2nnc(-c3ccccc3)o2)cc1 the results were VACV E9 pol inh inactive.
`c1ccc2nc3c(nc2c1)c1ccccc1n3CCN1CCOCC1` gave VACV E9 pol inh 65.
For Cc1cc(N=Cc2cc(Cl)cc(Cl)c2O)no1 the results were VACV E9 pol inh 56.
Screening c1ccc2[nH]c(C34CC5CC(CC(C5)C3)C4)cc2c1 returned VACV E9 pol inh inactive.
`Cc1nc2ccccc2c2oc(C(=O)NCCN3CCN(C)CC3)cc12` gave VACV E9 pol inh 62.
`Cn1nnnc1SCC1=C(C(=O)O)N2C(=O)C(NC(=O)C(O)c3ccccc3)C2SC1` (configuration not stated) gave VACV E9 pol inh 64.
NS(=O)(=O)c1ccc(Cl)cc1Sc1ccccc1C(=O)O was read as VACV E9 pol inh inactive.
`N#Cc1ccsc1NC(=O)c1ccc2ncsc2c1` gave VACV E9 pol inh inactive.
CO/N=C(/C(=O)NC1C(=O)N2C(C(=O)O)=C(COC(N)=O)CSC12)c1ccco1 (configuration not stated) was read as VACV E9 pol inh inactive.
For CC1=C(C(=O)O)N2C(=O)[C@@H](NC(=O)[C@H](N)c3ccc(O)cc3)[C@H]2SC1 the results were VACV E9 pol inh inactive.
For CC(=O)Nc1ccc(S(=O)(=O)N2CCCCCC2)cc1 the results were VACV E9 pol inh inactive.
CCOc1ccc(CC2C(=O)NC(=O)N(Cc3ccccc3)C2=O)cc1 (configuration not stated) was read as VACV E9 pol inh inactive.
For CN(c1ccccc1C(=O)O)S(=O)(=O)c1ccc2c3c(cccc13)C(=O)N2 the results were VACV E9 pol inh 50.
O=C(O)c1ccccc1Nc1cccc(C(F)(F)F)c1 was read as VACV E9 pol inh 85!.
Screening Cc1nnc(NCCc2ccccc2)n(N)c1=O returned VACV E9 pol inh inactive.
Screening CN1CCc2c(sc(NC(=O)c3ccc4ncsc4c3)c2C(N)=O)C1 returned VACV E9 pol inh 85.
Screening COc1ccc(C2=NOC(C(=O)N3CCCC3)C2)cc1 (configuration not stated) returned VACV E9 pol inh inactive.
For N#CCC(=O)Nc1cc(Cl)cc(Cl)c1 the results were VACV E9 pol inh inactive.
For N#CCSc1nc(N)c(C#N)c(-c2cccc(F)c2)c1C#N the results were VACV E9 pol inh inactive.
CCN(CC)c1ccc(NC(=O)CSC(=O)c2ccccc2)cc1 was read as VACV E9 pol inh inactive.
COc1ccc2c3c([nH]c2c1)C(C)=NCC3 was read as VACV E9 pol inh inactive.
CCc1nnc(NC(=O)c2noc3c2COc2ccc(C)cc2-3)s1 was read as VACV E9 pol inh inactive.
CCn1cc(CCCC(=O)O)c2ccccc21 was read as VACV E9 pol inh inactive.
Screening COc1ccc2nc3sc(C(=O)N4CCCC4)cc3cc2c1 returned VACV E9 pol inh inactive.

High-throughput results from PubChem BioAssay.
